Only some compounds are listed: those with a hit (about 10% of all), similar ones and a draw of the others.
G9a block = G9a (human) methyltransferase inhibition. Potency, µM (titrated, usually from 102 µM), usual class: inhibitors. Q96KQ7. G9a H3K9 monomethylation, AlphaScreen, 2 h. AID 504332. actives 8.8% (n = 350,000); further: nearly all actives have a fitted effect of over 75% in size
Target sequence (Q96KQ7 913-1193 limits assumed): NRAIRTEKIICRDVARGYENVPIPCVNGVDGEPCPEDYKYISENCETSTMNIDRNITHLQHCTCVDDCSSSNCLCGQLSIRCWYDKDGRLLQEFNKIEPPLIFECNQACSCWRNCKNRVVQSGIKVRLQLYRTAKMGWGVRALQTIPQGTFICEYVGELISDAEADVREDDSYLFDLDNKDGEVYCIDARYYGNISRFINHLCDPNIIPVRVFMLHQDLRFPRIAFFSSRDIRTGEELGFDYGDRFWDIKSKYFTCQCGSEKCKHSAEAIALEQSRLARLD
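AlphaScreen detection with an anti-monomethyl H3K9 antibody quantified product after a 2 h room-temperature reaction containing 500 nM biotinylated H3K9 peptide, 20 µM SAM and 20 nM enzyme, which had been preincubated 15 min with compound.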
CtBP-E1A blk = blocks the CtBP interaction with E1A. activity change, % (test concentration not listed). actives 0.49% (n = 340,000). AlphaScreen GST-E1A/His-CtBP binding, 1536-well; active compounds read low; in the data active means activity change below about -65%; inconclusive means mostly about -30% to -63%
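Protein mix (5X: 125 nM each GST-E1A, His-CtBP) was incubated with pinned compound 2 h at 37 deg C in dark, in 50 mM Tris pH 8.0 buffer with 300 mM NaCl. Glutathione donor and nickel acceptor beads followed; AlphaScreen signal read after 1 h.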
BAZ2B block = blocks human BAZ2B | Q9UIF8 | AlphaScreen BAZ2B-H3K14Ac peptide displacement | Potency, µM (top dose mostly 114 µM), hits mostly inhibitors | actives 4.4% (n = 360,000) | AID 504333; further: nearly all actives have a fitted effect of over 60% in size
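Complex of BAZ2B and biotin-H3K14Ac (50 nM apiece) forms over 30 min at RT, then faces library compounds up to 110 uM for another 30 min; AlphaScreen beads added, 20 min dark incubation, luminescence read.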
HP1b binding inh = blocks HP1-beta chromodomain binding to methylated histone tails | actives 0.56% (n = 390,000) | Potency, µM (titrated, usually from 114 µM), actives largely listed as inhibitors | P83916 | AlphaScreen HP1-beta / biotin-H3K9me3 peptide binding; further: nearly all actives have a fitted effect of over 70% in size
Target sequence (P83916 whole entry, looked up): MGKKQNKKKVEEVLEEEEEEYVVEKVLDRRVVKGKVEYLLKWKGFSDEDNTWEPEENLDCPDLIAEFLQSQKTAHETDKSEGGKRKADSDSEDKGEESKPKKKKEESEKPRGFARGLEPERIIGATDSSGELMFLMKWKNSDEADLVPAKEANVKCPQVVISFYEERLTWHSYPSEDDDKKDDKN
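HP1-beta protein (50 nM final) preincubated 30 min at room temperature with biotinylated H3(1-18)K9me3 peptide (50 nM) in PBS pH 7.4, 0.01% Tween-20, then compound added for 30 min. AlphaScreen streptavidin donor/nickel chelate acceptor beads (10 ug/mL final), 30 min dark, luminescence read.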
Six1-Eya2 blk = Six1/Eya2 interaction inhibition; AlphaScreen GST-Six1/His-Eya2 binding, biochemical; active compounds read low; activity change, % (test concentration not listed); actives 0.56% (n = 360,000); in the data active means activity change below about -65%; inconclusive means mostly about -30% to -63%
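Six1/Eya2 binding was read as AlphaScreen signal after compounds were pinned into GST-Six1 plus His-tagged Eya2 (5X stock 250/500 nM) in pH 8.0 Tris/NaCl/TCEP buffer, beads added, then incubated 1 h, 37 C, dark.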
JMJD2A Tudor inh = inhibitors of human JMJD2A Tudor domain. O75164. AlphaScreen JMJD2A-Tudor / H3K4me3 peptide binding. Potency, µM (top dose mostly 114 µM), usual class: inhibitors. actives 4.4% (n = 390,000); further: nearly all actives have a fitted effect of over 50% in size
Numbers stand for hits; 0 = inactive; ? = inconclusive; - = not tested or not shown; ! = not active in a repeat; [ ] = another dose, or the depositor's remark. Unless noted, the call rests on the fitted dose curve; in most records, active means well fitted inhibition curve with a large enough effect; inconclusive means small, poorly fitted or top-dose-only effect; inactive means no such curve, though single readings can be large or run the other way.

SMILES	G9a block	CtBP-E1A blk	BAZ2B block	HP1b binding inh	Six1-Eya2 blk	JMJD2A Tudor inh
O=C1/C(=C/c2ccco2)SC(=S)N1c1cccnc1	-	0	10µM	16µM	-71	8.9µM
CCC(=O)Nc1ccc(N2CCCCC2)cc1	0[12.7 µM]	0	0	0	0	0
CC(C)c1ccc(NC(=O)CN2C(=O)c3cccc4cccc2c34)cc1	0	-	0	0	-	0
CCOc1cccc(/C=N/N=C/c2cccc(OCC)c2O)c1O	0	0	0	0	0	0
C=CCn1c(C)csc1=Nc1ccc(C(C)=O)cc1	?	-	44.7µM	0	0	0[11.4 µM]
Cc1ccccc1OCC(=O)Nc1nnc(SCc2cc(=O)n3cc(Cl)ccc3n2)s1	0	-	0	0	-	0
Cc1nc2nc(SCC(=O)N3CCOCC3)nn2c(C)c1Cc1c(F)cccc1Cl	22µM	0	0	0	0	0
CCCOc1ccc(CSC2=NCCN2)cc1[N+](=O)[O-]	-	0	0	0	0	0
COc1cccc(CNc2ccc3c(c2)CCC3)c1	14µM	0	?	0	0	?
CCn1cc(C(=O)NCCc2ccc(C)cc2)c(=O)c2cc(S(=O)(=O)N3CCc4ccccc4C3)ccc21	0	-	-	0	-	0
CCCSC1=N/C(=C\c2ccc([N+](=O)[O-])o2)C(=O)S1	?	0	12.6µM	35.5µM	?	11.2µM
O=S(=O)(Nc1cc(S(=O)(=O)N2CCOCC2)ccc1N1CCOCC1)c1ccc2c(c1)OCCO2	40µM	-	0	0	0	0
O=C(Nc1ccccc1)Nc1cc(S(=O)(=O)N2CCOCC2)ccc1N1CCCC1	?	0	0	?	0	0
COc1ccccc1-n1c(-c2cccnc2)n[nH]c1=S	3.16µM	0	0	0	0	4.47µM
COc1ccc(NC(=O)CC2NCCNC2=O)c(OC)c1 (stereo not drawn)	0	-	0	0	-	0
CN(C)CCCN(C(=O)/C=C/c1cccs1)c1nc2ccc(F)cc2s1	?	0	-	0	0	0
COCCn1c(SCc2ccccc2)nc2c1c(=O)[nH]c(=O)n2C	0[2.33 µM]	0	0	0	0	0
CC(=O)/C(=N/Nc1cccc(Cl)c1)Sc1nnc(C(O)c2ccccc2)n1-c1ccccc1 (stereo not drawn)	?	-	0	0	0	0
COC(=O)c1ccc(Cn2c(SCc3cccc(C)c3)nc3ccncc32)cc1	?	-	0	0	-	0
CCN(CC)c1ccc(C2CC(=O)Nc3cc(OC)c(OC)cc32)cc1 (stereo not drawn)	?	0	44.7µM	0	?	50.1µM
O=C(CSc1ccccn1)Nc1cccc([N+](=O)[O-])c1	11µM	0	0	0	0	0
CCOC(=O)C1(C)/C(=N/Nc2ccc(S(N)(=O)=O)cc2)C(=O)C(=O)N1c1ccccc1 (stereo not drawn)	35.5µM	0	0	0	0	0
COc1ccc(N2CCC(CNC(=S)Nc3cc(C)ccc3C)C2)cc1 (stereo not drawn)	?	-	32µM	?	-69	40µM
CC(C)c1ccc(/C=C2\CC/C(=C\C=N\N(C)C)C2=O)cc1	?	0	56.2µM	0	0	?
CN(C)S(=O)(=O)c1cc(NC2CC(=O)N(c3ccc(F)cc3)C2=O)ccc1Cl (stereo not drawn)	35µM	0	0	0	0	0
SMILES	G9a block	CtBP-E1A blk	BAZ2B block	HP1b binding inh	Six1-Eya2 blk	JMJD2A Tudor inh
NS(=O)(=O)c1ccc(CCNc2nc(CN3CCOCC3)nc3sc4c(c23)CCC4)cc1	12.6µM	0	0	0	0	0
CCC(C)NC(=O)C1c2ccccc2C(=O)N(c2ccc(OC)cc2)C1c1ccc(OC)cc1 (stereo not drawn)	0	0	0	0	0	20µM
COc1ccnc(CSC(N)=Nc2ccccc2OC)c1	8.91µM	0	?	0	0	44.7µM
CC1(C)CNc2cc(N)ccc2S1	3.5µM	0	45µM	?	0	45µM
O=c1[nH]cnc(O)c1C(c1ccc2c(c1)OCO2)c1c(O)nc[nH]c1=O	50.1µM	-	0	0	0	0
O=C(c1cccs1)N1CCN(c2ccc(F)cc2)CC1	0[12.7 µM]	0	0	0	0	0
O=C(O)CN1C(=O)/C(=C\c2cc(Br)ccc2OCc2ccccc2Cl)SC1=S	14.1µM	0	44.7µM	0	0	?
CCOc1ccc(CC(=O)Nc2ccc3c(c2)N(C)C(=O)c2ccccc2S3)cc1OCC	0	-	0	0	-	0
COc1cc(OC)c(NC(=O)CCn2cccn2)cc1Cl	0	-	0	0	-	0
COc1cc(OC)c(-n2cc(-c3ccc(OC)c(OC)c3)[nH]c2=S)cc1Cl	32µM	0	0	0	0	?
CCOc1ccccc1CNc1ccc(O)cc1	0	?	35µM	?	?	56µM
CC(C)(C)NCCOCCOc1ccccc1-c1ccccc1	3.55µM	0	22.4µM	22.4µM	0	1.78µM
CNC(=S)N1N=C(c2ccc(Br)cc2)CC1c1ccc(N(C)C)cc1 (stereo not drawn)	7.9µM	0	10µM	?	?	11µM
O=C(C1=C(O)C(=O)N(CCN2CCOCC2)C1c1ccc(F)cc1)c1cc2ccccc2o1 (stereo not drawn)	35.5µM	-	0	0	0	0
CC(C)(C)C(=O)NCC12C=CC(O1)C1C(=O)N(c3ccccc3)C(=O)C12 (stereo not drawn)	1.58µM	0	0	?	0	56.2µM
COc1ccc(CCNC2=C(Cl)C(=O)N(CCc3ccc(OC)c(OC)c3)C2=O)cc1OC	0	0	0	0	0	0
Cn1c(O)c(N=NC(=O)CNC(=O)c2ccccc2)c2ccccc21	0	0	0	0	0	0
O=c1cc(CN2CCN(S(=O)(=O)c3ccccc3)CC2)nc2ccc(Cl)cn12	0[0.501 µM]	0	0	0	0	0
COCCOC(=O)c1[nH]c2c(c1C)C(=O)C(C(=O)OC)C(C)C2 (stereo not drawn)	0	0	0	0	0	0
Cc1ccc(S(=O)(=O)NCC2CCC(C(=O)NCc3ccc(F)cc3)CC2)cc1 (stereo not drawn)	0	-	0	0	-	0
Cc1ccc(-n2c([S-])c(C(=O)NC(C)c3ccccc3)[n+]3ccccc23)cc1 (stereo not drawn)	40µM	0	0	0	0	0
CCOc1ccc(-c2nnc(SCc3nc4ccccc4[nH]3)n2N)cc1	?	0	?	0	0	89.1µM
Cc1cc(NC(=O)COc2ccccc2C)ccc1NC(=O)c1ccco1	0	0	0	0	0	0
COc1c(F)c(F)c(C(=O)Nc2ccc(N3CCN(Cc4ccccc4)CC3)cc2)c(F)c1F	18µM	0	0	0	0	0
CCN1C(=NCc2ccco2)N[C@@H](c2cccc(F)c2)C(C(=O)OC)=C1C	40µM!	0	0	0	0	?
Cc1cc(C)cc(Nc2cc(C(=O)NC3CCC(C)CC3)c3ccccc3n2)c1 (stereo not drawn)	0	-	-	0	-	0
CCN1/C(=N\N)c2cccc3cccc1c23	0	0	7.9µM	?	?	7.9µM

Screening results: PubChem, National Center for Advancing Translational Sciences (NCATS)
